# Measured values from PubChem BioAssay (NCATS).
# Where “and” joins values, the source holds several entries; their conditions need not be identical. Equal values may be shown once. Results filed as inconclusive are left out. Entries that show only a call come without a potency. Values without a mark were called inactive. Calls of active or inactive are those of the source. Unless noted, the call rests on the fitted dose curve; in most records, active means well fitted curve in the direction sought with a large enough effect; inconclusive means small, poorly fitted or top-dose-only effect, or another doubt; inactive means no such curve, though single readings can be large; an effect the other way counts as inactive or inconclusive.
# Key:
# [1] = target: Cellular tumor antigen p53 (Homo sapiens) (UniProt P04637); assay: Primary qHTS for small molecule compounds that upregulate eGFP-tagged delta133p53alpha (in N-terminal) cells. (AID 2060322); details: NCI-H358 eGFP-delta133p53alpha fluorescence, 24 h; activation: hits give high values;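 further: cells pre-induced with doxycycline then dosed without doxycycline; series mostly up to about 56 µM; nearly all actives have a fitted effect of over 75% in size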
# Cellular tumor antigen p53 (Homo sapiens), sequence (P04637 whole entry, looked up): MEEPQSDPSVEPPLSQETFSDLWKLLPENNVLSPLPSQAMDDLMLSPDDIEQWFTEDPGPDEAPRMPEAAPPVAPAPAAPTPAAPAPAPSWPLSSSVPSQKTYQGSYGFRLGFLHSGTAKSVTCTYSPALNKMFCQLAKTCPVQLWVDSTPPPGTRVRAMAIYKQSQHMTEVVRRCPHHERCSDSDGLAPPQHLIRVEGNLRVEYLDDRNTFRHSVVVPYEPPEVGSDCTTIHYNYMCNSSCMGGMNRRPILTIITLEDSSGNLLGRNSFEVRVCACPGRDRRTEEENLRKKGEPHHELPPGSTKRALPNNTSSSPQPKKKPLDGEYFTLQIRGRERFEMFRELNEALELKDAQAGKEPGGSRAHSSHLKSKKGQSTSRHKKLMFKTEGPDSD
# Outline: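 NCI-H358 cells pre-induced 24 h with 10 ng/ml doxycycline for eGFP-delta133p53alpha, plated dox-free and exposed 24 h at 37C to titrated compounds. Fixed, Hoechst-stained; gated GFP peak intensity by laser scanning cytometry, normalized to DMSO (0%) and 57.5 uM 5-azacytidine (100%).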
# [2] = BET inhibitor-based combinations targeting novel dependencies in MECOM-rearranged (r) AML: OCI-AML3 cell line (AID 2202232); details: Potency: OCI-AML3 viability; further: nearly all actives have a fitted effect of over 35% in size; further: potency means the concentration at half of the fitted maximal effect
# Outline: (§1)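 AML cell lines seeded at 500 cells/well, treated with 11-point dose curves for 48 h. Viability by CellTiter-Glo luminescence, normalised to DMSO and empty wells; activity expressed as AUC and per-cell-line Z-transformed AUC.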
# [3] = BET inhibitor-based combinations targeting novel dependencies in MECOM-rearranged (r) AML: MV-4-11 cell line (AID 2202233); further: nearly all actives have a fitted effect of over 45% in size; further: potency means the concentration at half of the fitted maximal effect
# Outline: (§2)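 Cells at 500/well were exposed for 48 hr to MIPE v5.0 drugs as 11-point dose curves. Viability was read by CellTiter-Glo luminescence and normalized to DMSO and empty-well controls. Activity was expressed as AUC and per-cell-line Z-AUC.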
# [4] = BET inhibitor-based combinations targeting novel dependencies in MECOM-rearranged (r) AML: UCSD-AML1 cell line (AID 2202235); further: nearly all actives have a fitted effect of over 40% in size; further: potency means the concentration at half of the fitted maximal effect
# Outline: as §2
# [5] = BET inhibitor-based combinations targeting novel dependencies in MECOM-rearranged (r) AML: AML-191 cell line (AID 2202236; further: nearly all actives have a fitted effect of over 35% in size; further: potency means the concentration at half of the fitted maximal effect)
# Outline: as §1
# [6] = BET inhibitor-based combinations targeting novel dependencies in MECOM-rearranged (r) AML: AML-194 cell line (AID 2202237; further: nearly all actives have a fitted effect of over 40% in size; further: potency means the concentration at half of the fitted maximal effect)
# Outline: as §1
# [7] = target: Cellular tumor antigen p53 (Homo sapiens) (UniProt P04637); assay: Primary qHTS for small molecule compounds that upregulate eGFP-tagged delta133p53alpha (in C-terminal) cells. (AID 2060324); further: potency means the concentration at half of the fitted maximal effect
# Outline: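 Concentration-response screen: compounds titrated onto pre-induced NCI-H358 D133p53a-eGFP cells, incubated one day, fixed with 3.5% PFA. Per-cell GFP peak intensity was gated, then normalized against intraplate controls.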
# [8] = target: Aldehyde dehydrogenase, mitochondrial (Homo sapiens) (UniProt P05091); assay: qHTS for Inhibitors of the Aldehyde Dehydrogenase Family (ALDH2) Validation screens (AID 2061302; active means well fitted inhibition curve with a large enough effect; title and protocol of this record describe different tests; further: potency means the concentration at half of the fitted maximal effect)
# [9] = target: Aldehyde dehydrogenase, mitochondrial (Homo sapiens) (UniProt P05091); assay: qHTS for Inhibitors of the Aldehyde Dehydrogenase Family (ALDH2) Confirmatory screens (AID 2061303; active means well fitted inhibition curve with a large enough effect; title and protocol of this record describe different tests; further: nearly all actives have a fitted effect of over 45% in size; further: potency means the concentration at half of the fitted maximal effect)
# [10] = qHTS for Inhibitors of the Aldehyde Dehydrogenase Family (ALDH1A2, ALDH1A3, ALDH2, ALDH3A1) (AID 2061307); further: nearly all actives have a fitted effect of over 50% in size
# [11] = target: Retinaldehyde dehydrogenase 3 (Homo sapiens) (UniProt P47895); assay: qHTS for Inhibitors of the Aldehyde Dehydrogenase Family (ALDH1A3) Confirmatory screens (AID 2061311); further: nearly all actives have a fitted effect of over 60% in size; further: potency means the concentration at half of the fitted maximal effect
# [12] = target: Aldehyde dehydrogenase 1A1 (Homo sapiens) (UniProt P00352); assay: qHTS for Inhibitors of the Aldehyde Dehydrogenase Family (ALDH1A1) Confirmatory screens (AID 2061316); further: nearly all actives have a fitted effect of over 65% in size; further: potency means the concentration at half of the fitted maximal effect
# [13] = target: Aldehyde dehydrogenase, mitochondrial (Homo sapiens) (UniProt P05091); assay: qHTS for Inhibitors of the Aldehyde Dehydrogenase Family (ALDH2) Primary screen (AID 2061308); further: nearly all actives have a fitted effect of over 55% in size; further: potency means the concentration at half of the fitted maximal effect
# [14] = target: Retinaldehyde dehydrogenase 3 (Homo sapiens) (UniProt P47895); assay: qHTS for Inhibitors of the Aldehyde Dehydrogenase Family (ALDH1A3) Validation screen (AID 2061312); further: nearly all actives have a fitted effect of over 45% in size
# [15] = target: Retinaldehyde dehydrogenase 3 (Homo sapiens) (UniProt P47895); assay: qHTS for Inhibitors of the Aldehyde Dehydrogenase Family (ALDH1A3) Primary screen (AID 2061315)
# [16] = target: Retinal dehydrogenase 2 (Homo sapiens) (UniProt O94788); assay: qHTS for Inhibitors of the Aldehyde Dehydrogenase Family (ALDH1A2) Confirmation screens (AID 2061314); further: nearly all actives have a fitted effect of over 65% in size; further: potency means the concentration at half of the fitted maximal effect
# [17] = BET inhibitor-based combinations targeting novel dependencies in MECOM-rearranged (r) AML: SET-2 cell line (AID 2202231); details: SET-2 AML cells viability, CellTiter-Glo luminescence, 48 h; viability: hits give low values, concentration not given here; further: nearly all actives have a fitted effect of over 35% in size; further: potency means the concentration at half of the fitted maximal effect
# Outline: as §1
# [18] = BET inhibitor-based combinations targeting novel dependencies in MECOM-rearranged (r) AML: HNT-34 cell line (AID 2202234); further: nearly all actives have a fitted effect of over 35% in size; further: potency means the concentration at half of the fitted maximal effect
# Outline: as §2
smiles,measurement,setting,value
CCNC(=O)c1cc2c(-c3cc(OCCN4CCCC4)c(Cl)cc3Cl)nc(N)nc2s1,activation,[1],-12.6%
same,Potency,[2],2.04 µM (active)
same,Potency,[3],0.363 µM (active)
same,Potency,[4],1.29 µM (active)
same,Potency,[5],1.82 µM (active)
NC(=O)[C@@H](CCC(F)(F)F)N(Cc1ccc(-c2ncon2)cc1F)S(=O)(=O)c1ccc(Cl)cc1,activation,[1],12.6%
same,Potency,[2],inactive
same,Potency,[6],inactive
N[C@H](C(=O)O)[C@H](O)C(=O)O,Potency,[7],inactive
same,Potency,[8],inactive
same,Potency,[9],inactive
same,Potency,[10],inactive
same,Potency,[11],inactive
same,Potency,[12],inactive
O=C(c1ccc(F)cc1)C1CCN(CCn2c(=O)[nH]c3ccccc3c2=O)CC1,Potency,[7],inactive
same,Potency,[8],inactive
same,Potency,[13],inactive
same,Potency,[14],inactive
same,Potency,[15],inactive
COc1cccc(OC)c1OCCNCC1CSc2ccccc2O1 (configuration not stated),Potency,[7],inactive
same,Potency,[8],inactive
same,Potency,[14],inactive
CCCCCCCCCCCCCCCCCCOC[C@H](COP(=O)([O-])OCC[N+](C)(C)C)OC,Potency,[7],inactive
same,Potency,[8],inactive
same,Potency,[14],inactive
CC(C)N(CCC(=O)c1ccc2ccccc2c1)Cc1ccccc1,Potency,[7],23.9 µM (active)
same,Potency,[8],355 nM (active) and 2.51 µM (active)
same,Potency,[9],3.16 µM (active)
same,Potency,[10],0.0127 µM (active)
same,Potency,[13],0.251 µM (active)
same,Potency,[11],0.283 µM (active)
same,Potency,[16],0.0565 µM (active)
same,Potency,[12],0.0449 µM (active)
same,Potency,[17],8.33 µM (active)
same,Potency,[2],4.17 µM (active)
same,Potency,[18],5.25 µM (active)
same,Potency,[4],4.17 µM (active)
same,Potency,[5],6.61 µM (active)
same,Potency,[6],7.42 µM (active)
CCCc1nn(C)c2c(=O)[nH]c(-c3cc(S(=O)(=O)N4CCN(C)CC4)ccc3OCC)nc12,Potency,[7],inactive
same,Potency,[8],inactive
same,Potency,[13],inactive
same,Potency,[14],inactive
same,Potency,[15],inactive
same,viability,[17],114%
same,Potency,[2],inactive
same,Potency,[3],inactive
same,Potency,[18],inactive
same,Potency,[4],inactive
same,Potency,[5],inactive
same,Potency,[6],inactive
O=C1NCc2c1c1c3ccccc3[nH]c1c1[nH]c3ccccc3c21,Potency,[7],30.1 µM (active)
same,Potency,[8],inactive
same,Potency,[14],inactive
O=C(/C=C/c1ccc(O)cc1)c1ccc(O)cc1O,Potency,[7],inactive
same,Potency,[8],inactive
same,Potency,[9],inactive
same,Potency,[10],1.2 µM (active)
same,Potency,[11],0.504 µM (active)
same,Potency,[12],3.18 µM (active)
same,Potency,[2],14.8 µM (active)
same,Potency,[3],11.8 µM (active)
same,Potency,[18],9.34 µM (active)
same,Potency,[4],inactive
same,Potency,[5],26.3 µM (active)
CC(C)(C)[C@]1(O)CCN2C[C@H]3c4ccccc4CCc4cccc(c43)[C@@H]2C1,Potency,[7],inactive
same,Potency,[8],inactive
same,Potency,[14],inactive
CCOC(=O)C1=C(C)NC(C)=C(C(=O)OC)C1c1cccc([N+](=O)[O-])c1 (configuration not stated),Potency,[7],inactive
same,Potency,[8],inactive
O=S(=O)(c1cccc2c(I)cccc12)N1CCCNCC1,Potency,[7],inactive
same,Potency,[8],inactive
same,Potency,[10],inactive
same,Potency,[16],inactive
same,Potency,[2],20.9 µM (active)
same,Potency,[3],inactive
same,Potency,[18],inactive
same,Potency,[4],inactive
same,Potency,[5],inactive
same,Potency,[6],inactive
NC(=O)CNCCC(c1ccccc1)c1ccccc1,Potency,[7],inactive
same,Potency,[8],inactive
same,Potency,[14],inactive
O=C1C(SCCO)=C(SCCO)C(=O)c2ccccc21,Potency,[7],8.49 µM (active)
same,Potency,[8],2.24 µM (active)
same,Potency,[14],inactive
NC1[C@H]2CN(c3nc4c(cc3F)c(=O)c(C(=O)O)cn4-c3ccc(F)cc3F)C[C@@H]12 (some centres not stated),Potency,[7],inactive
same,Potency,[8],inactive
same,Potency,[14],inactive
CC(C)(C)NCC(O)COc1cccc2[nH]c(=O)[nH]c12 (configuration not stated),Potency,[7],inactive
same,Potency,[8],inactive
same,Potency,[14],inactive
Cc1cc(NC(=O)Nc2ccc3c(ccn3C)c2)sn1,Potency,[7],inactive
same,Potency,[8],inactive
same,Potency,[14],inactive
CC#CCOC(=O)c1c(C)nc2sc3c(c2c1N)CCC(O)C3 (configuration not stated),Potency,[7],inactive
same,Potency,[8],inactive
same,Potency,[14],inactive
CC(=O)NC[C@H]1CN(c2ccc(N3CCOCC3)c(F)c2)C(=O)O1,Potency,[7],inactive
same,Potency,[8],inactive
same,Potency,[13],inactive
same,Potency,[14],inactive
same,Potency,[15],inactive
same,viability,[17],105%
same,Potency,[2],inactive
same,Potency,[18],inactive
same,Potency,[4],inactive
same,Potency,[5],inactive
same,Potency,[6],inactive
CCCCCCCCCCCCCCCCCCN(CCCCCCCCCCCCCCCCCC)CCCN(CCO)CCO,Potency,[7],inactive
same,Potency,[8],inactive
C[N+]1(CCCCC[N+]2(C)CCCC2)CCCC1,Potency,[7],inactive
same,Potency,[8],inactive
N=c1c[n+](N2CCOCC2)[n-]o1,Potency,[7],inactive
same,Potency,[8],inactive
CCCCCC(O)CCCC(=O)O (configuration not stated),Potency,[7],inactive
same,Potency,[8],inactive
same,Potency,[14],inactive
Cc1ccccc1/C=C/C1=NCCN1,Potency,[7],inactive
same,Potency,[8],inactive
same,Potency,[14],inactive
CCc1cccc2c3c([nH]c12)C(CC)(CC(=O)O)OCC3 (configuration not stated),Potency,[7],inactive
same,Potency,[8],inactive
same,Potency,[14],inactive
NC[C@H]1O[C@@H](n2cnc3c(N)ncnc32)[C@H](O)[C@@H]1O,Potency,[7],inactive
same,Potency,[8],inactive
same,Potency,[14],inactive
